Results: the supplement of paper PMC10849652
About 7,900 targets were measured; listed, in parts, are those with a hit and a random draw of the rest. About 0.6% of all pairs of compound and target were hits. A number with no mark means an inactive call.

Key:
Experiment in all cases: log2 fold change, soluble protein after heating vs DMSO (PISA); higher = thermal stabilisation; K562 cells, 10 uM, 30 min; active = over 0.2 and 3.5 SD of the protein, either way, in both replicates (recomputed)
bafetinib = compound: Cc1ccc(NC(=O)c2ccc(CN3CC[C@H](N(C)C)C3)c(C(F)(F)F)c2)cc1Nc1nccc(-c2cncnc2)n1 [bafetinib]
In short: (§1)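 K562 cells at 2×10^6 cells/mL were exposed to 10 μM compound for 30 min, then aliquots were heated for 3 min across 48°C-58°C, pooled, and extracted in PBS containing 0.5% NP-40 at 4°C. The supernatant after 21,000xg for 90 min was taken as soluble protein and measured by TMTpro 16plex LC-MS/MS with channel sums equalised. Thermal stability is reported relative to control samples, with values from duplicates. Fold changes are given on a log2 scale.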

[1] = compound: Cc1cccc(CC(=O)N2CCc3c2ccc(-c2cn(C)c4ncnc(N)c24)c3F)n1
In short: as §1

nilotinib = compound: Cc1cn(-c2cc(NC(=O)c3ccc(C)c(Nc4nccc(-c5cccnc5)n4)c3)cc(C(F)(F)F)c2)cn1 [nilotinib]
In short: as §1

[2] = compound: Cc1nc(Nc2n[nH]c3c2CN(C(=O)N[C@H](CN(C)C)c2ccccc2)C3(C)C)c2sccc2n1
In short: as §1

dasatinib = compound: Cc1nc(Nc2ncc(C(=O)Nc3c(C)cccc3Cl)s2)cc(N2CCN(CCO)CC2)n1 [dasatinib]
In short: as §1

[3] = compound: Cc1ncc(-c2ccnc(Nc3ccc(S(C)(=O)=O)cc3)n2)n1C(C)C
In short: as §1

[4] = compound: Cn1cc(-c2ccc3c(c2)CCN3C(=O)Cc2cccc(C(F)(F)F)c2)c2c(N)ncnc21
In short: as §1

[5] = compound: Cn1cc(-c2ccc3nnc(C(F)(F)c4ccc5ncccc5c4)n3n2)cn1
In short: as §1

tipifarnib = compound: Cn1cncc1[C@@](N)(c1ccc(Cl)cc1)c1ccc2c(c1)c(-c1cccc(Cl)c1)cc(=O)n2C [tipifarnib]
In short: as §1

mubritinib = compound: FC(F)(F)c1ccc(/C=C/c2nc(COc3ccc(CCCCn4ccnn4)cc3)co2)cc1 [mubritinib]
In short: as §1

[6] = compound: NC(=O)Nc1cc(-c2cccc(F)c2)sc1C(=O)N[C@H]1CCCNC1
In short: as §1

[7] = compound: NC(=O)c1cnc(N[C@@H]2CCCC[C@@H]2N)nc1Nc1cccc(-n2nccn2)c1
In short: as §1

[8] = compound: NC1(c2ccc(-c3nc4ccn5c(=O)[nH]nc5c4cc3-c3ccccc3)cc2)CCC1
In short: as §1

[9] = compound: NCC(=O)Nc1ccc(-n2nc(C(F)(F)F)cc2-c2ccc3c(ccc4ccccc43)c2)cc1
In short: as §1

entinostat = compound: Nc1ccccc1NC(=O)c1ccc(CNC(=O)OCc2cccnc2)cc1 [entinostat]
In short: as §1

vorinostat = compound: O=C(CCCCCCC(=O)Nc1ccccc1)NO [vorinostat]
In short: as §1

citarinostat = compound: O=C(CCCCCCNC(=O)c1cnc(N(c2ccccc2)c2ccccc2Cl)nc1)NO [citarinostat]
In short: as §1

silmitasertib = compound: O=C(O)c1ccc2c(c1)nc(Nc1cccc(Cl)c1)c1ccncc12 [silmitasertib]
In short: as §1

[10] = compound: O=C1NC(=O)C(c2cnc3ccccn23)=C1c1cn2c3c(cc(F)cc13)CN(C(=O)N1CCCCC1)CC2
In short: as §1

[11] = compound: c1cc(OCCN2CCCCC2)cc(-c2n[nH]c3ccc(-c4nnc[nH]4)cc23)c1
In short: as §1

Chain of UniProt Q9Y3C0 (Q9Y3C0 whole entry, looked up): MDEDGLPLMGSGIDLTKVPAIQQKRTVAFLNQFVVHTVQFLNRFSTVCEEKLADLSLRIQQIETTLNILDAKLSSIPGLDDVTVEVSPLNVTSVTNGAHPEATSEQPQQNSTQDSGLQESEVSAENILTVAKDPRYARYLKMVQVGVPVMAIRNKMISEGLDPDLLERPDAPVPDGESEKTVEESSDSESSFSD
Chain of UniProt Q9UHP3 (Q9UHP3 whole entry, looked up): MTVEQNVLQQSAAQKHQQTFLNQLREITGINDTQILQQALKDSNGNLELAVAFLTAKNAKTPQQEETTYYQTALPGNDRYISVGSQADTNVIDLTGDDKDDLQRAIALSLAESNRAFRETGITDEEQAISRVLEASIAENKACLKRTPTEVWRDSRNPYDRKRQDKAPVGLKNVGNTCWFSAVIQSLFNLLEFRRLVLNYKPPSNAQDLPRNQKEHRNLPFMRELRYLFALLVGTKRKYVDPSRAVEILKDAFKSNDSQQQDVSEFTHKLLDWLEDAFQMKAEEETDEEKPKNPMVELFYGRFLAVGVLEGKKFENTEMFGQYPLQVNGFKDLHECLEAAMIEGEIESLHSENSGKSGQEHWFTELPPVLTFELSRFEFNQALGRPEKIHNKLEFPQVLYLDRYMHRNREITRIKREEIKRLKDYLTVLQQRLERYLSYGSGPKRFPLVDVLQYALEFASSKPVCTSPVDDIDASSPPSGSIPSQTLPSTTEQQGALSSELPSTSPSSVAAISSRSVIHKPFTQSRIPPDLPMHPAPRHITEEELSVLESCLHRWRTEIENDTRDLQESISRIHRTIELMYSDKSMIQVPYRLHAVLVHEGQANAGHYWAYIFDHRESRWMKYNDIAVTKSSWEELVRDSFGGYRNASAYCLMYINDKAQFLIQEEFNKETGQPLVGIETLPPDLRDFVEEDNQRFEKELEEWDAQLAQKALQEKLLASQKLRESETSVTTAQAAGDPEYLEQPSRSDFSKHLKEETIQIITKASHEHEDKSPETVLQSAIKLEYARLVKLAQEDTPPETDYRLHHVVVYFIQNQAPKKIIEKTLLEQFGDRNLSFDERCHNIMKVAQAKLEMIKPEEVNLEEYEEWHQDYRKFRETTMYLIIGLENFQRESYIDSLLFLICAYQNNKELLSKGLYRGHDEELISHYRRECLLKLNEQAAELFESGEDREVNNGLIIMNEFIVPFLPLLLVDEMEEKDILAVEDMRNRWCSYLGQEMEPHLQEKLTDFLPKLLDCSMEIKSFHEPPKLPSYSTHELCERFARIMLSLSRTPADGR
Chain of UniProt O95155 (O95155 whole entry, looked up): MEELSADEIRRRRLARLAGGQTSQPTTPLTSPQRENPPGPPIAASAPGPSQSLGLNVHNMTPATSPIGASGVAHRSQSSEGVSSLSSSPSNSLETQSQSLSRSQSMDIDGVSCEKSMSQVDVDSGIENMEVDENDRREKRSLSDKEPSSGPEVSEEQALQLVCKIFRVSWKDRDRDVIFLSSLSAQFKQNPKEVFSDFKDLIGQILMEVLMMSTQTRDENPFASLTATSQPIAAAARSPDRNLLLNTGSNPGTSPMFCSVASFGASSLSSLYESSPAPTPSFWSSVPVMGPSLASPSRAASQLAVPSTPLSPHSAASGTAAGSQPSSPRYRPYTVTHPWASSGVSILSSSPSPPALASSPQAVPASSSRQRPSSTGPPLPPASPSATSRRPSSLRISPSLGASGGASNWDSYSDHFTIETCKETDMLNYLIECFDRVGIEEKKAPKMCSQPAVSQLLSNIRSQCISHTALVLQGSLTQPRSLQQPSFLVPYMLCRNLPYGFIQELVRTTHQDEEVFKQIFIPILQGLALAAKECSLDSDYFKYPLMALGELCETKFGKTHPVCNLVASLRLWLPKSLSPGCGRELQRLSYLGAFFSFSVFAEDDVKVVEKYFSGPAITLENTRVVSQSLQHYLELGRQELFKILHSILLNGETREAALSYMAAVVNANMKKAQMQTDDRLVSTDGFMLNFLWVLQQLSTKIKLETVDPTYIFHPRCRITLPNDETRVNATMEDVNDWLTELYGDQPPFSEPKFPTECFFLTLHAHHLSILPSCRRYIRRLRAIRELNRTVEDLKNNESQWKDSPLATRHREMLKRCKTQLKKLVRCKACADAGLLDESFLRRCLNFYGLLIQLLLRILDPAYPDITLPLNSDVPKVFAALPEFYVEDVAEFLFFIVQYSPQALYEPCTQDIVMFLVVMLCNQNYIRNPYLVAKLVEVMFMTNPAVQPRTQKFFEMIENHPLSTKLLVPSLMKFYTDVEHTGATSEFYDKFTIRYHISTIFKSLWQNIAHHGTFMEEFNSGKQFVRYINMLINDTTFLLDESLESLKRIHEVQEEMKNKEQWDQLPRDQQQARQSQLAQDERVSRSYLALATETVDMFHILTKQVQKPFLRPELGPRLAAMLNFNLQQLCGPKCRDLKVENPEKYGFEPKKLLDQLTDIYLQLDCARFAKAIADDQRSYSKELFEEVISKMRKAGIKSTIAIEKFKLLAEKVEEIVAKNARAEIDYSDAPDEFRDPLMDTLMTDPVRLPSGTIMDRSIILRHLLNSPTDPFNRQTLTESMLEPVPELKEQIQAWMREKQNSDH
Chain of UniProt Q15061 (Q15061 whole entry, looked up): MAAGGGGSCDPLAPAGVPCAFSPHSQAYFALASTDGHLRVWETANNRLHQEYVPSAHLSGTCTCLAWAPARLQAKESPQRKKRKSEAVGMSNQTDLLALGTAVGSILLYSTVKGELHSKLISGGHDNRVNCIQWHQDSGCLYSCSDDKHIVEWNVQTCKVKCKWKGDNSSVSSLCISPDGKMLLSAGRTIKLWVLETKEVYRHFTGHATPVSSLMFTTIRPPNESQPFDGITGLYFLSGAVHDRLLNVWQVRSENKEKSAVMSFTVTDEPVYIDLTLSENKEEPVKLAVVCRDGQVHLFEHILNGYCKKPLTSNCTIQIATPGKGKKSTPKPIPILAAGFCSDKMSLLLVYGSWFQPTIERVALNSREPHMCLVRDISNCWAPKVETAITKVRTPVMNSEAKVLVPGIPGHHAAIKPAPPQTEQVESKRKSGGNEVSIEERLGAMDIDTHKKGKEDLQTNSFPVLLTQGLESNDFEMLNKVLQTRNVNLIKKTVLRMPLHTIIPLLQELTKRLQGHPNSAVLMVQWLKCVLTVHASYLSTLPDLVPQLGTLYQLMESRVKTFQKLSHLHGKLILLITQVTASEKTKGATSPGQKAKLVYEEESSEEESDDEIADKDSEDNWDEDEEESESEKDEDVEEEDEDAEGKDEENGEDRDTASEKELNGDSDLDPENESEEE
Chain of UniProt Q5TAX3 (Q5TAX3 whole entry, looked up): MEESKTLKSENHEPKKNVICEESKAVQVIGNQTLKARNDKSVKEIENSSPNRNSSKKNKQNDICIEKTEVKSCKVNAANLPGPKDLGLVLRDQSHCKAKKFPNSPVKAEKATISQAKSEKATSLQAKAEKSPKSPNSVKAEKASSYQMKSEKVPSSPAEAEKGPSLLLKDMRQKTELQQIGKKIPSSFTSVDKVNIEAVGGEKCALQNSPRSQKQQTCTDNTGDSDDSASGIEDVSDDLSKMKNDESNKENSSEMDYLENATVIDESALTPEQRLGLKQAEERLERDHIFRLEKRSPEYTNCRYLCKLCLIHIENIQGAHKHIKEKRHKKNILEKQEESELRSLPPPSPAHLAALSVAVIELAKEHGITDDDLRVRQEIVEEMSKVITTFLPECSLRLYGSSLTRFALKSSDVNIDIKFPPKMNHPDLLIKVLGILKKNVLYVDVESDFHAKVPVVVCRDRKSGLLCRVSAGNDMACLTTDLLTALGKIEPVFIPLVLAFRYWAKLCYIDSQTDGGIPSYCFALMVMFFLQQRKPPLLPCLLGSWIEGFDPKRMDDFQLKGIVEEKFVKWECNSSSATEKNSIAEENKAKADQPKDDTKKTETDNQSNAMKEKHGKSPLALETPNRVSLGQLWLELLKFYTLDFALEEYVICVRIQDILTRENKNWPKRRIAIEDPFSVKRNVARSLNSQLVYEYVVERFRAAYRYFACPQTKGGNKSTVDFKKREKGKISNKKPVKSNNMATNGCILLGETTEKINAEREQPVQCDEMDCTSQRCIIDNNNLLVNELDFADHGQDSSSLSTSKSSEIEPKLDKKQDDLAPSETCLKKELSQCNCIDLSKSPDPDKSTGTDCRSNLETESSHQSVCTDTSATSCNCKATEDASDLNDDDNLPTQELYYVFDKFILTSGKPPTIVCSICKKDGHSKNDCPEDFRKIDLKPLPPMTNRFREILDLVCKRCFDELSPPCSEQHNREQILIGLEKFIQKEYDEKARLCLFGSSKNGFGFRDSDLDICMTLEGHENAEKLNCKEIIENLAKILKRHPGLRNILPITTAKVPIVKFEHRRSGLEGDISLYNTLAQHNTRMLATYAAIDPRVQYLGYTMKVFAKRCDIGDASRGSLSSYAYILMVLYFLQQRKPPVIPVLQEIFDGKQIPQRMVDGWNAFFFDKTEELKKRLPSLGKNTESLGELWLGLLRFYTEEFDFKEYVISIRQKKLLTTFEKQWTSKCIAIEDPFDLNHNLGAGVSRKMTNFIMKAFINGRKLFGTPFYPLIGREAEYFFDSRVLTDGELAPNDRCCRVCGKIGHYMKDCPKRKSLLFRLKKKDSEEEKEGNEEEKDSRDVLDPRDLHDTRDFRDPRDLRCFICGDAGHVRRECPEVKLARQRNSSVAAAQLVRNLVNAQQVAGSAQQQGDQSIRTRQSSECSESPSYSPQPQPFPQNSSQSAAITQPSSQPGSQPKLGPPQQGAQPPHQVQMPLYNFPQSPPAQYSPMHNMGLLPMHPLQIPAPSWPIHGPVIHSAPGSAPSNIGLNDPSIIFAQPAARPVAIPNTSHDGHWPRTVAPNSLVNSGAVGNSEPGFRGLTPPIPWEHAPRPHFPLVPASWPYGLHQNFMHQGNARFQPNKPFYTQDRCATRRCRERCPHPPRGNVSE

| Target | log2 fold change (bafetinib) | log2 fold change [1] | log2 fold change (nilotinib) | log2 fold change [2] | log2 fold change (dasatinib) | log2 fold change [3] | log2 fold change [4] | log2 fold change [5] | log2 fold change (tipifarnib) | log2 fold change (mubritinib) | log2 fold change [6] | log2 fold change [7] | log2 fold change [8] | log2 fold change [9] | log2 fold change (entinostat) | log2 fold change (vorinostat) | log2 fold change (citarinostat) | log2 fold change (silmitasertib) | log2 fold change [10] | log2 fold change [11] |
| --- | --- | --- | --- | --- | --- | --- | --- | --- | --- | --- | --- | --- | --- | --- | --- | --- | --- | --- | --- | --- |
| UBE4B isoform 4 (UniProt O95155) | -0.003 | 0.053 | -0.051 | -0.011 | -0.069 | -0.024 | -0.019 | -0.011 | -0.024 | 0.032 | 0.005 | -0.055 | -0.113 | -0.056 | 0.019 | 0.023 | 0.02 | 0.042 | -0.082 | -0.014 |
| WDR43 (UniProt Q15061) | -0.041 | -0.052 | -0.013 | 0.033 | 0.015 | 0.102 | -0.022 | 0.013 | 0.005 | -0.024 | 0.023 | 0.03 | 0.068 | -0.023 | -0.029 | -0.078 | 0.007 | 0.051 | -0.007 | -0.027 |
| WASHC3 (UniProt Q9Y3C0) | -0.06 | -0.032 | -0.042 | 0.001 | 0.047 | 0.028 | 0.035 | 0.048 | 0.029 | 0.003 | -0.037 | 0.1 | -0.271 (active) | -0.029 | -0.011 | -0.053 | 0.016 | 0.075 | -0.054 | -0.005 |
| USP25 isoform 3 (UniProt Q9UHP3) | -0.043 | 0.029 | -0.021 | -0.017 | -0.048 | 0.018 | -0.038 | 0.009 | -0.024 | 0.023 | -0.038 | -0.027 | -0.071 | -0.067 | 0.001 | -0.019 | -0.021 | 0.051 | -0.03 | 0.011 |
| UBLCP1 (UniProt Q8WVY7) | 0.016 | -0.034 | -0.101 | 0.074 | -0.063 | 0.116 | -0.052 | 0.006 | -0.072 | 0.155 | -0.084 | -0.009 | -0.165 | -0.048 | 0.122 | 0 | 0.085 | 0.049 | -0.142 | 0.035 |
| XPO5 (UniProt Q9HAV4) | -0.037 | 0.036 | -0.07 | -0.118 | -0.11 | -0.054 | 0.026 | 0.004 | -0.071 | 0.006 | -0.025 | -0.068 | -0.234 (active) | -0.074 | 0.046 | 0.065 | 0.068 | -0.003 | -0.022 | -0.042 |
| TUT4 (UniProt Q5TAX3) | -0.281 | 0.074 | -0.153 | 0.01 | -0.105 | -0.116 | -0.097 | -0.066 | -0.049 | -0.01 | 0.028 | – | 0.07 | -0.349 | 0.004 | -0.032 | -0.161 | 0.094 | 0.322 | -0.063 |
| U2AF2 (UniProt P26368) | -0.019 | -0.241 (active) | -0.003 | -1.66 (active) | 0.018 | 0.049 | -0.011 | -0.044 | 0.045 | -0.051 | -0.125 | -0.021 | 0.033 | -0.051 | -0.031 | -0.129 | -0.014 | -0.049 | 0.113 | -0.09 |
